# From PubChem
# RAD52 anneal inh: RAD52 (human) annealing inhibition; AID 651710; recombinant RAD52 DNA annealing, FRET fluorescence; P43351; inhibition, % at 18.7 µM; 360,000 tested, 0.46% active;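 active means every replicate showing at least 50% inhibition; inconclusive means mean inhibition at least 50% but not in every replicate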
# PREPL inhibitor: inhibits the human prolyl oligopeptidase-like enzyme. Q4J6C6. recombinant PREPL, fluorescence polarization activity-based probe. inhibition, % at 5.96 µM. 320,000 tested, 0.68% active; in the data active means inhibition above about 43%
# RAD54 inh: blocks human RAD54 Holliday junction branch migration. 360,000 tested, 0.14% active. inhibition, % at 10.4 µM. FAM/BHQ fluorescence. Q92698;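 active means mean normalized replicate activity at least 40 and at least half of replicates scoring 40 or more; inconclusive means only one of the two criteria met; inactive means mean below 40 and under half of replicates reaching 40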;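 further: inhibitors cause a drop in the FAM fluorescence signal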
# Target sequence (Q92698 whole entry, looked up): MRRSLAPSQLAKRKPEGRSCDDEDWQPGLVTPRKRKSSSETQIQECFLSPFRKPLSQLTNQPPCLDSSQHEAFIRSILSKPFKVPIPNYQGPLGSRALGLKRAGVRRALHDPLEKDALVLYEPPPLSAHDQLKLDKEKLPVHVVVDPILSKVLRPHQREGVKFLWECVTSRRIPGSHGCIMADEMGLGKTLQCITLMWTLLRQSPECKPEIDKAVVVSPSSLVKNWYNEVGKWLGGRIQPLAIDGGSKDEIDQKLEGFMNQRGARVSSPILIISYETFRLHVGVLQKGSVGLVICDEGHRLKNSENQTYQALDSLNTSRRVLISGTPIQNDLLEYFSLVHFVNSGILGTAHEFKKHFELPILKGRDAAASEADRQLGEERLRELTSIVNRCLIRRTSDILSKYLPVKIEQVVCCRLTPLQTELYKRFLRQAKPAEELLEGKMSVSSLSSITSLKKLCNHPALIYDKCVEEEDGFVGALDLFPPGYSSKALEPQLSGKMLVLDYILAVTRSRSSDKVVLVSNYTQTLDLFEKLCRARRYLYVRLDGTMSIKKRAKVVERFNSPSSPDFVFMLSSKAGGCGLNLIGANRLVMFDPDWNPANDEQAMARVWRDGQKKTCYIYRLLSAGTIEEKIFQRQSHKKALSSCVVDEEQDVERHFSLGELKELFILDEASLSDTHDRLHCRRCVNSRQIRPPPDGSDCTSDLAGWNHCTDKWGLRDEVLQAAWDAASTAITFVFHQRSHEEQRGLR
# MIN6 prolif: induces beta-cell replication in MIN6 cells; AID 2380; 330,000 tested, 0.29% active; proliferation, % at 10 µM; MIN6 cells proliferation, ATPlite luminescence, 48 h; cells starved in 0.2% serum; 100% = growth in 10% serum;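 active means compounds whose signal lies at least 3.5 SD above the mean of all wells on their plate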
# FID counter: counter-screen for HCV NS3 helicase inhibitors: DNA intercalator displacement | DNA fluorescent intercalator displacement, fluorescence | inhibition, % at 7.9 µM | 290,000 tested, 0.17% active | AID 1845; in the data active means inhibition above about 37%;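 further: higher means more ethidium bromide displaced from hairpin DNA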
# UBC13 inh: inhibitors of human UBC13 polyubiquitin chain formation. TR-FRET. inhibition, % at 20 µM. 330,000 tested, 0.47% active. AID 485273. P61088; in the data active means inhibition above about 45%, passing the limit was not always enough; inconclusive means no clear call, values can overlap the other calls
# RAD52 DNA ctr: DNA binding artifact in RAD52 counter-screen | shares compounds with RAD52 anneal inh | Salmon sperm DNA/acridine orange FP displacement | AC50, µM | 1,000 tested, 8% active | AID 652128;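 active means fitted half-maximal concentration for signal loss at or below twice the highest dose tested, in every separate run, actives reach about 64 µM in these data; inconclusive means runs disagree, or flat partial signal loss, or poor fit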
# Hits are given with their value; . = inactive; ? = inconclusive; / = no result shown. An excerpt weighted towards active compounds, which were near 1.3% of everything screened.
SMILES,RAD52 anneal inh,PREPL inhibitor,RAD54 inh,MIN6 prolif,FID counter,UBC13 inh,RAD52 DNA ctr
CCN1CCc2c(sc(NC(=O)c3cc4ccccc4cc3OC)c2C(N)=O)C1,76,.,.,.,.,.,.
COc1cc(C(=O)NC2CCN(C)CC2)ccc1Nc1ncc2c(n1)N(CCc1ccccc1)CCC(=O)N2C,81,/,.,/,/,/,.
N#Cc1c(-c2ccc(F)cc2)ccnc1N1CCOCC1,.,.,.,.,.,.,/
CC(C)NC(=O)N(C)C[C@@H]1Oc2ccc(NC(=O)Cc3cn(C)c4ccccc34)cc2CC(=O)N([C@H](C)CO)C[C@H]1C,.,/,.,/,/,/,/
CCC(=O)N1CC2(C1)[C@@H](c1ccccc1)[C@@H](CO)N2Cc1cc(F)ccc1F,.,/,/,/,/,/,/
CCc1c(-c2ccccc2)ncn1Cc1cccc(-c2ccccc2)c1,.,/,/,/,/,/,/
COc1cccc(CNCCSc2nnnn2C)c1OC,103,.,.,.,.,.,.
CNC(=O)C[C@H]1CC[C@@H]2[C@H](COC[C@@H](O)CN2Cc2ccncc2)O1,.,/,.,/,/,/,/
C=CCN1C(=O)/C(=C2/Sc3ccccc3N2CC)SC1=S,.,.,.,.,.,.,/
CCN(CC)CCOC(=O)c1ccc(N)cc1,88,.,.,.,.,.,.
CC(=O)OCCc1c2ccccc2c(CCCN(C)C)c2ccccc12,69,.,/,.,/,.,.
CCCNC(=O)C[C@H]1CC[C@@H]2[C@H](COc3ccc(NC(=O)Cc4cccs4)cc3C(=O)N2C)O1,/,/,.,/,/,/,/
O=C(NCCCN1CCOCC1)NC1CCCCC1,/,.,.,.,.,.,/
CCOc1ccc(C(=O)Nc2ccc3nc(N4CCN(CC)CC4)cc(C)c3c2)cc1,.,.,.,.,.,.,/
NC(COCc1ccccc1)c1csc(Nc2nncc3ccccc23)n1 (stereo not given),.,/,.,/,/,/,/
O=C(CNC1CCCC1)Nc1ccc(N2CCCCCC2)cc1,78,.,/,.,.,.,.
CC1CN(C)C(C)c2c1oc1ccc(N)cc21 (stereo not given),95,.,/,.,.,.,.
COc1cccc2sc3ccc(C#CC4(N)CCCCC4)cc3c(=O)c12,90,.,?,.,.,?,.
CC(=O)c1sc(N/N=C/c2cccc(O)c2)nc1C,.,.,.,.,.,.,/
OCCCCNCc1ccc(OCc2ccc(Cl)cc2Cl)cc1,66,.,.,.,.,.,.
O=C(C[C@@H]1CC[C@H](NC(=O)Nc2cc(F)ccc2F)[C@H](CO)O1)NCCCN1CCOCC1,.,/,.,/,/,/,/
C[C@@H]1CN([C@H](C)CO)C(=O)Cc2cc(NC(=O)C3CC3)ccc2O[C@H]1CN(C)S(=O)(=O)c1cn(C)cn1,.,/,.,/,/,/,/
Cc1cccc(NC(=O)[C@H](Cc2c[nH]c3ccccc23)NC(=O)[C@@H]2Cc3ccccc3CN2)c1,.,.,.,.,.,.,/
CN1CCN(c2nc(-c3ccccc3O)nc3ccccc23)CC1,53,.,/,.,.,.,.
CCN(CC)CCN(C(=O)c1ccc2ccccc2c1)c1nc2cc3c(cc2s1)OCO3,61,.,.,.,.,.,.
SMILES,RAD52 anneal inh,PREPL inhibitor,RAD54 inh,MIN6 prolif,FID counter,UBC13 inh,RAD52 DNA ctr
CCc1c(C2CC2)ncn1Cc1cccc(-c2ccccc2)c1,78,/,/,/,/,/,.
COc1cccc(-c2nc(N3CCN(C)CC3)c3ccccc3n2)c1O,87,.,/,.,.,.,?
CCCNC(=O)N(C)C[C@H]1Oc2cc(-c3ccccc3F)ccc2S(=O)(=O)N([C@H](C)CO)C[C@@H]1C,/,/,.,/,/,/,/
O=C(CC(C(=O)O)c1cccc(Br)c1)c1ccc(Cl)cc1 (stereo not given),108,.,.,.,.,.,.
NCCCC[C@H]1CN=C(N)N1CCC12CC3CC(CC(C3)C1)C2,57,.,.,.,/,.,.
CCOc1cc(CNCCCN2CCOCC2)cc(Br)c1OCc1ccccc1Cl,50,.,.,.,40,.,.
CC(C)Oc1ccc(C(CCNCc2ccc(O)cc2)c2ccccc2)cc1 (stereo not given),.,/,.,.,.,.,/
C#CCOCCOCCOCCNc1nc(N2CCN(C(=O)[C@H](CCCCN)n3cc(CN)nn3)CC2)nc(N2CCN(C(=O)[C@H](CC(N)=O)n3cc(C(N)[C@H](C)CC)nn3)CC2)n1 (stereo not given in full),64,.,.,.,/,.,.
Cc1cccc(-c2ccc3[nH]c4c(c3c2)CCN2C[C@H]3[C@H](C)ON(C)[C@H]3C[C@@H]42)c1,60,/,.,/,/,/,.
CCN1CCN(c2cc(C)c3cc(NC(=O)c4cc(OC)cc(OC)c4)ccc3n2)CC1,55,.,.,.,.,.,.
Cc1nc2cc(-c3ccc(Cl)cc3)nn2c(NCCN(C)C)c1C,77,.,/,.,.,.,.
O=C(c1cccc(F)c1)N1CC2(C1)[C@@H](c1ccccc1)[C@@H](CO)N2C(=O)C1CCC1,.,/,/,/,/,/,/
CCN(CC)CCn1c(=N)n(CC(O)c2ccco2)c2ccccc21 (stereo not given),.,.,/,.,.,.,/
Cc1cccc(CN2C(=O)c3ccccc3S(=O)(=O)c3ccc(C(=O)NCCCN4CCCC4)cc32)c1,51,.,.,.,.,.,.
Cc1ccccc1Nc1c(-c2ccccn2)nc2ccccn12,.,.,/,.,.,.,/
Cn1nc(-c2ccccc2)cc1NS(=O)(=O)c1ccccc1,.,.,/,.,.,.,/
C/C(=N\NC(=O)c1nnn(-c2nonc2N)c1CN1CCC(C)CC1)c1ccc(Br)cc1,72,/,.,/,/,/,.
COc1ccccc1CNC(=S)Nc1ccc2nc(N3CCN(C)CC3)cc(C)c2c1,77,.,.,.,.,.,.
C[C@H]1CCCCO[C@H](CN(C)S(=O)(=O)c2ccc(Cl)cc2)[C@@H](C)CN([C@@H](C)CO)C(=O)c2cc(NC(=O)Nc3cccc4ccccc34)ccc2O1,.,/,.,/,/,/,/
CC(=O)c1ccc(-c2cnc3c(NC=O)cc(-c4ccc(N5CCN(C)CC5)cc4)cn23)cc1,67,/,.,/,/,/,.
COc1cc2c(oc(=O)c3cc(C)cc(OC)c32)c2c(C3OC(C)C(O)C(C)(O)C3O)ccc(O)c12 (stereo not given),73,/,/,/,/,/,.
CC(C)NC(=O)N(C)C[C@H]1Oc2ccc(NC(=O)Nc3ccc(F)cc3)cc2C(=O)N([C@@H](C)CO)C[C@@H]1C,.,/,.,/,/,/,/
CC(C)=C(C)c1cc2nc(NCCCN(C)C)n(C)c(=O)c2s1,.,/,.,/,/,/,/
CC1CN(C)C(C)c2c1oc1ccc([N+](=O)[O-])cc21 (stereo not given),.,.,/,.,.,.,/
CN1CCN(c2nc3cc(C(F)(F)F)ccc3n3cccc23)CC1,67,.,.,.,/,.,.
N#Cc1ccc(N)cc1OCCCN1CCCCC1,86,/,.,/,/,/,.
Cc1ccc(S(=O)(=O)N(C)C[C@H]2Oc3c(NS(=O)(=O)c4c(C)noc4C)cccc3C(=O)N([C@H](C)CO)C[C@H]2C)cc1,.,/,.,/,/,/,/
OC(c1ccccc1)(c1ccccc1)C1CCN(CCCOc2ccccc2Cl)CC1,55,/,/,/,/,/,.
